Assay outcomes as filed in PubChem BioAssay.
Rows were chosen to be rich in hits. Some 10% of all compounds tested hit in one or more screens of this group.
SW480 rereplic: inducers of DNA re-replication in SW480 colon cancer cells; SW480 DNA re-replication, Hoechst DNA content imaging, 48 h; Potency, µM (highest dose often 46.1 µM), for the others: top-dose re-replication activation, hits mostly activators; 340,000 tested, 1.8% active; AID 624297; also: % of control where 0% means no effect; nearly all actives have a fitted effect of over 55% in size
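Cells (250 per well) received 23 nL compound or DMSO by pin tool and were kept 48 hr at 37 C, 5% CO2. Nuclei were then stained with Hoechst for 40 min and scanned for DNA content.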
RORgamma inh: ROR gamma (mouse) transcription inhibition; P51450; Drosophila S2 Gal4-RORgamma UAS-luciferase reporter, 20 h; Potency, µM (top dose mostly 53.6 µM), without a hit: top-dose activity change, negative = inhibition, usual class: inhibitors; 310,000 tested, 5.4% active; also: % is scaled to controls: 0 for no effect and ±100 for the full control effect; nearly all actives have a fitted effect of over 60% in size
Target sequence (P51450 whole entry, looked up, the tested form may be a part): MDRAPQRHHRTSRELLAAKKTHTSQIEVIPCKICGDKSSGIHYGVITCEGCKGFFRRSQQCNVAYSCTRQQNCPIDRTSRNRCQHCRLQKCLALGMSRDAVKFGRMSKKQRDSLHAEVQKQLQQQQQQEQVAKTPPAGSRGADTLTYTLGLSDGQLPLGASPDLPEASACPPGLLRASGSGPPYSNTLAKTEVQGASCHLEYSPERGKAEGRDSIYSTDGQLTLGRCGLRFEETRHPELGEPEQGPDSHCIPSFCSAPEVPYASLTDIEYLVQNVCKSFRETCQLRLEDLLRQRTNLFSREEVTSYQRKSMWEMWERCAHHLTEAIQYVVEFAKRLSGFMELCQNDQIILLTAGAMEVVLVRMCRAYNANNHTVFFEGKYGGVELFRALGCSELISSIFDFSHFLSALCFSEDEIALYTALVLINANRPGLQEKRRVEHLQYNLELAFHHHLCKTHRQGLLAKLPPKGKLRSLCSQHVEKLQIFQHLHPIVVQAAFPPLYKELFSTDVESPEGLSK
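Drosophila Schneider cells stably carrying a metallothionein-driven Gal4 DBD–ROR gamma fusion and a UAS-Photinus luciferase reporter were exposed to compound for 1 hr, then induced with copper sulfate (700 uM final) for 20 hr at ambient temperature before luminescence reading.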
VP16 counter: Gal4-VP16 reporter inhibition counter-screen; Drosophila S2 Gal4-VP16 UAS-luciferase, luminescence, 20 h; Potency, µM (highest dose often 53.6 µM), without a hit: top-dose activity, negative = inhibition, hits mostly inhibitors; 310,000 tested, 3.5% active;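 also: Gal4-VP16 expression switched on by copper sulfate through the metallothionein promoter; % is scaled to controls: 0 for no effect and ±100 for the full control effect; nearly all actives have a fitted effect of over 50% in size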
KB-V1 cytotox: kills drug-selected multidrug resistant KB-V1 cells. Potency, µM (highest dose often 46.1 µM), most hits filed as cytotoxic. AID 1347076. KB-V1 MDR cells viability, CellTiter-Glo, 72 h. 400,000 tested, 3.4% active; also: % is scaled to controls: 0 for no effect and ±100 for the full control effect; nearly all actives have a fitted effect of over 60% in size
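KB-V1 MDR subline cells in DMEM (phenol-red free, 10% FBS) exposed to compounds in qHTS concentration series for 72 h at 37 degrees C. Viability read by CellTiter-Glo luminescence; concentration-effect curves fitted after normalization and correction.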
KB-3-1 cytotox: kills parental KB-3-1 adenocarcinoma cells | AID 1347075 | Potency, µM (top dose mostly 46.1 µM), hits mostly cytotoxic | 400,000 tested, 1.4% active | KB-3-1 viability, CellTiter-Glo ATP luminescence, 72 h; also: % is scaled to controls: 0 for no effect and ±100 for the full control effect; nearly all actives have a fitted effect of over 60% in size
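Screening of KB-3-1 cells (DMEM, 10% FBS, phenol-red free) ran from lowest to highest compound concentration; after 72 h at 37 °C viability was read luminescently and curves fitted.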
MCF10A rereplic: DNA re-replication induction in MCF 10a cells; 350,000 tested, 2.9% active; MCF 10A DNA re-replication, Hoechst nuclear intensity, 48 h; Potency, µM (highest dose often 46.1 µM), without a hit: top-dose activity, positive = re-replication, usual class: activators; also: % of control where 0% means no effect; nearly all actives have a fitted effect of over 50% in size
An asterisk follows results filed as active; i = inactive; ? = inconclusive; . = no result given; [ ] = remark or other dose. Calls follow the shape of the dose curve; as a rule, active = well fitted curve in the direction sought with a large enough effect; inconclusive = small, poorly fitted or top-dose-only effect, or another doubt; inactive = no such curve, though single readings can be large; an effect the other way counts as inactive or inconclusive. Potency is read from the fitted curve at half-maximal effect.

SMILES | SW480 rereplic | RORgamma inh | VP16 counter | KB-V1 cytotox | KB-3-1 cytotox | MCF10A rereplic
Cc1ccc(C2=NN(C3=NN=C(N)Cc4ncnn43)C(O)(C(F)(F)F)C2)cc1 (centres undefined) | ? | 8.9µM* | ? | i | i | -2%
Cc1sc(-c2cc3c([nH]c2=O)CC(c2ccccc2)CC3=O)nc1-c1ccc(Cl)cc1 (centres undefined) | . | . | . | 0.82µM* | 1µM* | .
COc1cccc(/C=N/NC(=O)c2ccncc2)c1OC(=O)c1ccc(Br)cc1 | 26% | 5µM* | 11µM* | i | i | 15µM*
C[C@@H](O)CCC[C@H](O)/C=C/[C@H]1[C@H](O)CC(=O)[C@@H]1C/C=C\CCCC(=O)O | . | -12% | -3% | . | . | .
Cc1ccc(-n2c(C)cc(/C=N/NC(=O)c3ccncc3)c2C)cc1C | 12% | 4µM* | ? | ? | i | 2%
COc1cccc(CN2CCC2(C)C(=O)Nc2cccc(Oc3ccccc3)c2)c1F (centres undefined) | . | . | . | 7.3µM* | ? | .
CCCCNC(=S)NNc1c(Cl)cc(Cl)cc1Cl | -9% | 2.5µM* | 5µM* | i | i | -1%
Nc1ccc(Br)cc1C(NCC(=O)O)c1ccccc1 (centres undefined) | 6.5µM* | 12% | 15% | i | i | -2%
Cc1ccc(NC(c2ccc(Cl)cc2)c2nnc(-c3cccc(F)c3)o2)cc1C (centres undefined) | . | . | . | i | i | .
COc1ccc(C(CNC(=O)c2cccc(S(=O)(=O)Nc3cccc(C)c3)c2)N2CCOCC2)cc1 (centres undefined) | -3% | . | . | 21µM* | i | 14%
Oc1ccc(-c2nnc(-c3ccccc3)c(-c3ccccc3)n2)cc1 | . | -31% | ? | . | . | .
Cc1cccn2c(=O)c3cc(C(=O)NCCN4CCOCC4)c(=N)n(CCc4ccccc4)c3nc12 | 2.6µM* | -34% | -6% | ? | i | 2.6µM*
Cn1c(=O)c2c(nc(NCCCN3CCOCC3)n2Cc2ccc(Cl)cc2)n(C)c1=O | 0% | 15% | -17% | i | i | 0%
CC1(C)CC(=O)C(N=Nc2ccc(Br)cc2)=C(O)C1 | -31% | 36% | 2% | i | i | 19%
CCOc1cccc(-c2c(C(=O)N/N=C/c3ccoc3)nnn2-c2nonc2N)c1 | -7% | 10µM* | ? | i | i | 0%
CCSC[C@H](NC(=O)[C@H](C)N)C(=O)N[C@@H](CC(=O)O)C(=O)N[C@H](C(=O)N[C@@H](C)C(=O)N[C@H](C(=O)N[C@@H](CSCC)C(=O)N[C@H](C(=O)N[C@H](C(=O)N[C@@H](Cc1cnc[nH]1)C(=O)N[C@@H](CCCNC(=N)N)C(=O)N[C@@H](CC(C)C)C(=O)N[C@@H](C)C(=O)NCC(=O)N[C@@H](CC(C)C)C(=O)N[C@@H](CC(C)C)C(=O)N[C@@H](CO)C(=O)N[C@@H](CCCNC(=N)N)C(=O)N[C@@H](CO)C(=O)NCC(=O)NCC(=O)N[C@H](C(=O)N[C@H](C(=O)N[C@@H](CCCCN)C(=O)N[C@@H](CC(N)=O)C(=O)N[C@@H](CC(N)=O)C(=O)N[C@@H](Cc1ccccc1)C(=O)N[C@H](C(=O)N1CCC[C@H]1C(=O)N[C@H](C(=O)N[C@@H](CC(N)=O)C(=O)N[C@H](C(=O)NCC(=O)N[C@@H](CO)C(=O)N[C@@H](CCCCN)C(=O)N[C@@H](C)C(=O)N[C@@H](Cc1ccccc1)C(N)=O)C(C)C)[C@@H](C)O)C(C)C)C(C)C)C(C)C)[C@@H](C)O)C(C)C)[C@@H](C)O)[C@@H](C)O | . | -2% | -1% | . | . | .
CCC1(C)Cc2c(sc3[nH]c(=O)[nH]c(=O)c23)CS1 (centres undefined) | -6% | -5% | 4% | 12µM* | i | 1%
Cc1ccc(-n2c(C)cc(C(=O)COC(=O)c3ccc[nH]c3=O)c2C)cc1 | -59% | 11µM* | . | 18µM* | i | -2%
N#Cc1ncc(-c2ccc3c(c2)OCCOCCOCCOCCO3)nc1C#N | ? | 13µM* | ? | i | ? | 18µM*
C/C(=N\NC(=O)c1cc(-c2cccs2)nc2ccccc12)c1ccccn1 | 1.6µM* | 0.1µM* | 0.56µM* | i | ? | ?
CCCCNc1c(-c2ccc(OC)c(SC3CCCCC3)c2)nc2ccc(C)cn12 | 105% | . | . | ? | ? | 7.3µM*
COc1ccc(C(C)(C)C)cc1NC(=O)c1ccoc1C | 5% | 2.2µM* | ? | ? | i | 10%
COc1ccc(CCN2C(=O)CC(NCc3ccc4c(c3)OCO4)C2=O)cc1OC (centres undefined) | 0% | 1% | 2% | i | i | -4%
Cc1cc(C)n(-c2nc3cc(Cl)ccc3nc2N2CCN(c3ccccc3F)CC2)n1 | . | . | . | ? | i | .
CCn1nc(C)cc1C(=O)N1CCCC(N2CCN(c3cccc(Cl)c3)CC2)C1 (centres undefined) | . | 1% | 6% | . | . | .
SMILES | SW480 rereplic | RORgamma inh | VP16 counter | KB-V1 cytotox | KB-3-1 cytotox | MCF10A rereplic
Cc1ccc2c(c1)-c1cc(C)ccc1C2=O | -9% | . | . | i | i | 13%
Brc1ccc2nc(C3CCCCC3)c(CC3CCCCC3)n2c1 | . | . | . | i | i | .
CCOc1ccc(-c2c(C(=O)N/N=C/c3ccoc3)nnn2-c2nonc2N)cc1 | -23% | ? | ? | ? | i | -1%
C=C(C)[C@H]1CC=C(CO)CC1 | . | -2% | -4% | . | . | .
C=C(Br)Cn1c(CC(C)C)nc2ccccc21 | 0% | 35µM* | -6% | i | i | 20%
Cc1ccc(NC2=C(N3CCCCC3)C(=O)c3ccccc3C2=O)cc1 | 2.9µM* | -39% | ? | i | ? | 5.8µM*
CCOC(=O)Nc1nc(-c2ccccc2)c(C(=O)c2ccccc2)s1 | 0.92µM* | 13µM* | -22% | 1.2µM* | 0.82µM* | 1.2µM*
CC(=O)Nc1ccc(/C=C2\C=C(C(O)c3ccc(NC(C)=O)cc3)c3ccccc32)cc1 (centres undefined) | . | . | . | i | i | .
CCOC(=O)C(=O)Nc1cc(C)nn1-c1nc2ccccc2[nH]1 | -3% | -34% | -8% | i | i | -5%
CCC(=O)NC(=S)Nc1ccc(S(=O)(=O)NC2CCCCC2)cc1 | -2% | -25% | -3% | ? | i | 2%
COc1ccc(-c2cnc(N3CCC(C(N)=O)CC3)s2)cc1OC | . | . | . | i | i | .
CN(Cc1ccco1)c1ncnc2ccc(-c3cccc(C#N)c3)cc12 | . | -11% | 3% | . | . | .
Cc1cccc(-n2c(-c3ccncc3)n[nH]c2=S)c1C | -27% | -28% | -10% | i | i | 2%
CCOC(=O)c1ccc(N=c2sc(C(=O)OC)cc(=O)n2Cc2ccco2)cc1 | ? | ? | 8.9µM* | ? | ? | ?
Cc1nc(N2CCC(C)CC2)c2c(C)c(C(=O)Nc3cccc(C(F)(F)F)c3)sc2n1 | ? | 2% | -4% | i | i | 21µM*
CCCCOc1ccc(C(O)(CCC)CCN2CCOCC2)cc1 (centres undefined) | ? | ? | -18% | 10µM* | 23µM* | ?
COc1ccc(NC(=O)CN(c2ccccc2OC)S(C)(=O)=O)c(OC)c1 | . | . | . | i | i | .
